# Hit rate of the full screen: of about 340,000 compounds, about 12,000 (3.5%) were called active. Roughly 18% stayed inconclusive and do not appear here. Calls come from the whole dose curve; as a rule, active = well fitted inhibition curve with a large enough effect; inconclusive = small, poorly fitted or top-dose-only effect, or another doubt; inactive = no such curve, though single readings can be large or run the other way. Many of the other results were omitted from the sample, so actives are more common in it than they were.
# Assay: qHTS Assay for Inhibitors of Hepatitis C Virus (HCV)
# Conditions: Huh7.5.1 HCVcc-Cre infection, luciferase reporter, 44 h; series mostly up to 41.8 µM; activity change, negative = inhibition: at the top concentration
# Source text: Hepatitis C virus (HCV) infects about 200 million people in the world. Many infected people progress to chronic liver disease including cirrhosis with a risk of developing liver cancer. To date, there is no effective vaccine for hepatitis C. Current therapy based on interferon is only effective in about half of the patients and is associated with significant adverse effects. The fraction of people with HCV who can complete a successful treatment is estimated to be no more than 10 percent. Recent development of direct-acting antivirals against HCV, such as protease and polymerase inhibitors, is promising but still requires combination with peginterferon and ribavirin for maximal efficacy. In addition, these agents are associated with high rate of resistance and many have significant side effects. Due to the lack of a culture system for infectious HCV, the search for new HCV drugs has been greatly hampered. […] High-throughput screening (HTS) with an infectious HCV system would cover the complete spectrum of potentially druggable targets in all stages of HCV lifecycle, and would have more biological relevance than other cell-based assays. Moreover, targeting several key processes in the viral life cycle may not only increase antiviral efficacy; more importantly, it may also reduce the capacity of the virus to develop resistance to the compound. The goal of this project is to identify novel HCV inhibitors as new therapies for hepatitis C, using a highly sensitive and specific assay platform which is based on a HCV infectious cell culture system established in the laboratory and adapted for high-throughput HCV drug screen. NIH Chemical Genomics Center [NCGC] NIH Molecular Libraries Probe Centers Network [MLPCN] MLPCN Grant: MH095511 Assay Submitter (PI): Jake Liang, NIDDK
# The assay will start with plating 1,000 cells/well in 3 µL volume and culture for 4 h. Then 23 nL of compounds from the library collection will be added to each well, followed by adding 2.5 µL of HCVcc-Cre virus (~ 0.5 moi) and further cultured for 44 h before the luciferase assay. A volume of 4.5 µL luciferase substrates will be added to each well and the plates will be incubated at room temperature for 15 min. and then read for 15 sec. for the luciferase activity
# % is set by controls: 0 for no effect and ±100 for the full control effect.
Structure (SMILES),"activity change, negative = inhibition",Potency
CC(=O)c1ccc(NC(=O)CSc2nc3ccccc3c(=O)n2CCCN2CCOCC2)cc1,-0.979% (inactive),–
O=C(COC(=O)c1ccc([N+](=O)[O-])o1)NC12CC3CC(CC(C3)C1)C2,7.78% (inactive),–
O=C(NNC(=O)C1CCN(c2ncccn2)CC1)c1ccccc1,10.3% (inactive),–
CCOC(=O)c1c(NC(=O)C(C)Sc2c[nH]c3ccccc23)sc2c1CCC2 (stereo unspecified),–,11.2 µM (active)
CCOC(=O)c1ccc(NC(=O)Cn2nnc(-c3ccc(C)cc3)n2)cc1,-24.7% (inactive),–
CCc1nnc(NC(=O)C2CCN(C(=O)c3ccccc3C)CC2)s1,14.9% (inactive),–
COc1ccc(S(=O)(=O)NCCOc2ccccc2)cc1F,1.65% (inactive),–
COC(=O)CC(CC(=O)OC)n1cccc1,12.6% (inactive),–
CCOC(=O)c1cnc2nc(SCc3ccccc3Cl)[nH]n2c1=O,4.2% (inactive),–
Cc1ccc(Nc2nc(N3CCOCC3)nc(N3CCOCC3)n2)cc1Cl,4.85% (inactive),–
Cc1ccc(NC(=O)C2CC(=O)N(c3ccc4c(c3)OCCO4)C2)cc1S(=O)(=O)N1CCCCCC1 (stereo unspecified),–,10 µM (active)
Cc1cc(NC(=O)COC(=O)/C=C/c2ccc(C)o2)no1,0.593% (inactive),–
COc1cccc(NC(=O)c2ccccc2SC)c1,-1.29% (inactive),–
CN(C)CC(O)COc1ccc(C(C)(C)c2ccc(OCC(O)CN(C)C)cc2)cc1 (stereo unspecified),–,10 µM (active)
CCN(C[C@H]1N[C@@](Cc2ccccc2)(C(=O)OC)[C@H]2C(=O)N(Cc3ccccc3)C(=O)[C@@H]12)C(=O)c1ccc(C)cc1,-2.26% (inactive),–
Cc1ccc(SCC(=O)Nc2nncs2)cc1,-2.67% (inactive),–
O=C(c1cc2nc(-c3ccccc3)cc(-c3ccccc3)n2n1)N1CCC2(CC1)OCCO2,–,10 µM (active)
O=C(NCC1CCCO1)c1ccc2ccccc2n1 (stereo unspecified),-11.2% (inactive),–
COc1ccc(-c2nc3cc(C)ccn3c2NC2CCCCC2)cc1SC1CCCCC1,–,3.55 µM (active)
Cc1cccc(-n2ncc3c(=O)[nH]c(SCC(=O)Nc4cc(C)on4)nc32)c1,0.218% (inactive),–
O=C(O)c1cc(S(=O)(=O)Nc2ccc3cn[nH]c3c2)ccc1Br,7.46% (inactive),–
NC(=O)Cc1nc2scc(-c3ccc(Cl)cc3)c2c(=O)[nH]1,4.99% (inactive),–
C[C@H](CO)N1C[C@H](C)[C@@H](CN(C)C(=O)NC2CCCCC2)Oc2ccc(NC(=O)c3ccncc3)cc2C1=O,15.1% (inactive),–
CC(=O)Oc1ccc(C(=O)Nc2nccs2)cc1,10.5% (inactive),–
O=C(Cc1ccc([N+](=O)[O-])cc1)NCCc1ccc2c(c1)OCO2,3.93% (inactive),–
CCCOC(=O)Nc1sc2c(c1C(=O)OCC)CCC2,–,10 µM (active)

Structure (SMILES),"activity change, negative = inhibition",Potency
COC(=O)CNS(=O)(=O)c1ccc(OC)cc1,32.7% (inactive),–
COc1cc(NC(=O)COC(=O)c2cc(S(=O)(=O)N3CCOCC3)ccc2F)cc(OC)c1,-6.05% (inactive),–
Cc1ccc2c(c1)c1ncn(Cc3ccc(F)cc3)c(=O)c1n2C,-22.6% (inactive),–
Cc1ccccc1OCC(=O)Nc1ccc2c(c1)ncn2C,-14.5% (inactive),–
COc1ccc(N=C2C=CC(=O)O2)cc1,2.73% (inactive),–
Cn1c(=O)[nH]c(=O)c2c1nc(N1CCN(C(c3ccccc3)c3ccccc3)CC1)n2CCO,–,10 µM (active)
COc1ccccc1NC(=O)N1C[C@@H]2C[C@@H](C1)c1cccc(=O)n1C2,–,1 µM (active)
COc1ccccc1N(CC(=O)Nc1ccc(C)cc1Cl)S(=O)(=O)c1cccs1,-23.6% (inactive),–
O=C(CC(O)(C(F)(F)F)C(F)(F)F)Nc1ccc(Cl)c(Cl)c1,–,5.01 µM (active)
COc1ccccc1-c1nnc(-c2ccc(F)cc2)o1,2.16% (inactive),–
Nc1ncnc2c1ncn2[C@@H]1O[C@H](CNS(=O)(=O)c2ccc(-c3ccno3)s2)[C@@H](O)[C@H]1O,2.29% (inactive),–
O=C(NNC(=O)c1ccc(-c2ccccc2)cc1)Nc1ccccc1,8.01% (inactive),–
COc1cc(OC)c(C(=O)NCc2ccc3c(c2)OCO3)cc1OC,-27.1% (inactive),–
CN(CC(=O)NCc1ccc2c(c1)OCO2)CC(=O)Nc1ccc(F)c(F)c1F,7.62% (inactive),–
CCOc1ccc(S(=O)(=O)N2CCN(C(=S)NCC3CCCO3)CC2)cc1 (stereo unspecified),-4.09% [at 8.37 µM] (inactive),–
CC(C#N)OC(=O)c1cccnc1SCC(=O)Nc1ccc2c(c1)OCO2 (stereo unspecified),-12.6% (inactive),–
Cc1cc2nc(C(F)(F)F)cc(-c3cccs3)n2n1,1.28% (inactive),–
Cc1csc(NC(=S)Nc2cccc(Cl)c2)n1,–,12.6 µM (active)
COc1ccc(CCN2C(=O)C(C)=C(C)C2=O)cc1OC,-11% (inactive),–
COC1=CC(=O)OC(c2ccc(OC)cc2)C1 (stereo unspecified),1.66% (inactive),–
CCCCNC(=O)CSc1nccn1Cc1ccccc1,12.3% (inactive),–
Cc1cccc(C)c1NC(=O)COC(=O)c1c(C)nn(-c2ccccc2)c1C,-29.5% (inactive),–
O=C(NCC1CCCO1)c1ccc(S(=O)(=O)Nc2ccc(F)cc2)cc1 (stereo unspecified),9.57% (inactive),–
COc1ccc(OC)c(C2C3=C(N=c4s/c(=C\c5cccc(O)c5)c(=O)n42)c2ccccc2CC3)c1 (stereo unspecified),–,10 µM (active)
O=C(CCNS(=O)(=O)c1ccccc1C(F)(F)F)Nc1ccncc1,8.22% (inactive),–
